The campaign covered roughly 300,000 compounds. About 37,000 (12%) were called active. This excerpt belongs to a sample that is enriched for actives. Values without a mark were called inactive. Rule as the data show it: active = max response mostly above about 13% (no sharp cut-off); inactive = mostly below about 14%.

This assay can be described thus: Cycloheximide Counterscreen for Small Molecule Inhibitors of Shiga Toxin. Also: read at 38.3 µM for the half of the compounds with a filed dose; 0% is about no effect. Conditions: cell reporter, cycloheximide protein synthesis inhibition counterscreen; stronger effect = higher value.
In the case of `CCOC(=O)c1ccc(N=C2SC(C(=O)NC)CC(=O)N2CCc2ccccc2)cc1` (configuration not stated), the max response is 1.86%. With `CCCc1ccc(-c2csc(NC(=O)Cc3cccs3)n2)cc1`, the max response is 22.9% (active). As to `COc1cc2nc(Cl)nc(NCCO)c2cc1OC`, the max response is -1.72%. As for `CCOc1ccccc1C1CC(c2cccc(NS(C)(=O)=O)c2)=NN1C(=O)c1ccccc1` (configuration not stated), the figure is -1.46%. As for `Cc1ccccc1-n1c(C)cc(/C=N/NC(=O)c2ccc(CN3CCOCC3)cc2)c1C`, the figure is 1.39%; as for `COCc1cc(=O)[nH]c(SC)n1`, -3.39%. As for `Cc1c(Cc2ccccc2)c(=O)oc2cc(OCC(N)=O)ccc12`, the max response was 1.87%. As for `CCOc1cc(NC(=S)NCCCOC)c(OCC)cc1NC(=O)c1ccco1`, the figure is 2.79%. On to `CCOc1ccc(C(=O)COC(=O)c2ccc(-n3cnnn3)cc2)cc1`, for which the max response is 1.17%.

Take `CCc1cccc(CC)c1NC(=S)Nc1ccc2cn[nH]c2c1`: the max response was -0.951%. Turning to `O=C(N/N=C/c1cccc(Br)c1)c1ccc(N2CCCC2=O)cc1`, the max response was -5.81%. With `O=C(CSCc1ccc(Cl)cc1)N1CCN(Cc2ccc3c(c2)OCO3)CC1` the figure was 10.5%; with `CN(CCOc1ccccc1)Cc1nc2cc(Cl)ccc2c(=O)[nH]1`, 2.21%; with `CC(NC(=O)c1cc2cc(Cl)ccc2oc1=N)c1ccccc1` (configuration not stated), -1.94%. Regarding `CCc1ccc(C(=O)NC(=S)Nc2ccccc2N2CCOCC2)cc1`, the max response is 12.1%. With `COc1ccc(N(C)C(=O)CCS(=O)(=O)c2cccc3nsnc23)cc1` the figure was 3.71%; with `O=C(Nc1cc(C(F)(F)F)ccc1Cl)c1cc2nc3c(c(C(F)(F)F)n2n1)CCCC3`, -1.76%. For `O=C(Nc1ccc(S(=O)(=O)N2CCCCC2)cc1)c1cnccn1`, the max response was -3.02%. Take `C=CCn1c(SCC(=O)NCCCO)nc2sc3c(c2c1=O)CCC3`: the max response was -2.04%.

In the case of `CC(=O)c1c(Nc2ccccc2)sc(C(=O)c2ccccc2)c1C`, the max response was 0.579%. `N#C/C=C1\Sc2ccccc2C(=O)N1CC(=O)N1CCN(S(=O)(=O)c2ccccc2)CC1`: the max response was 27.7% (active). As for `CC(=O)c1sc(N/N=C/c2ccc(C(C)C)cc2)nc1C`, the max response is 43% (active). On to `Cc1ccc(NC(=O)CSc2nnc(CNC(=O)c3ccccc3F)o2)cc1Cl`, for which the max response was 7.13%. With `CN(C(=O)c1ccccc1)c1nccnc1C#N`, the max response was -1.74%. Turning to `Cc1ccc(S(=O)(=O)Nc2nc(N)n(-c3ccccc3)n2)cc1`, the max response is -2.82%. With `Cc1ccc(CN2CCNC(=O)C2CC(=O)NCc2csc(C(C)C)n2)cc1` (configuration not stated) the figure was -3.12%; with `Cc1nn2cc(-c3ccc(Cl)cc3)cnc2c1Br`, 23.7% (active). In the case of `Cc1cc(C)n2nc(SCC(=O)NC(=O)NCc3ccco3)nc2n1`, the max response is 3.86%. For `O=S(=O)(/N=C(/Nc1ccccn1)c1ccccc1)c1ccc(Cl)cc1`, the max response was 15.2% (active). Regarding `COc1ccc(C(=O)NC(=S)Nc2ccccc2N2CCN(S(C)(=O)=O)CC2)cc1OC`, the max response was -0.375%. Consider `CC1CCN(C(=O)c2ccc3c(c2)NC(=O)CN3)CC1`, for which the max response was -6.43%.

As to `c1ccc(Cc2ccc(OCCn3ccnc3)cc2)cc1`, the max response was 12%. As for `COc1ccc(-c2csc(Nc3ccccn3)n2)cc1`, the max response is 40.4% (active). Turning to `CCC(C)(C)NC(=O)C(c1ccc(O)cc1)N(Cc1ccco1)C(=O)CCC(=O)Nc1ccccn1` (configuration not stated), the max response was 13.8%. For `Cc1cccc(C)c1OCC(=O)NC(Cc1c[nH]c2ccccc12)C(=O)O` (configuration not stated), the max response is -0.482%. Turning to `Fc1ccc2[nH]c3c(N4CCN(Cc5ccc6c(c5)OCO6)CC4)ncnc3c2c1`, the max response was -4.86%. Take `COc1ccccc1N=Nc1c(O)[nH]c(=S)[nH]c1=O`: the max response is 18.5% (active). With `COCCNC(=O)c1ccc(S(=O)(=O)c2ccc(Cl)cc2)c(NC(C)=O)c1` the figure was -7.19%; with `O=C(Cc1ccc2c(c1)CCCC2)Nc1ccccc1Cl`, 15.4% (active). Regarding `O=C(NCc1ccc2c(c1)OCO2)C(=O)NCC1OCCN1S(=O)(=O)c1ccc(F)cc1` (configuration not stated), the max response was 0.524%. In the case of `O=C(Nc1ccc2c(c1)OCCO2)C1CCCN(c2ncccn2)C1` (configuration not stated), the max response is 22% (active). As for `COCCOC(=O)C1=C(C)NC(=O)NC1c1cc2c(cc1Br)OCO2` (configuration not stated), the figure is -5.73%. In the case of `COc1cc(C(=S)N2CCOCC2)ccc1O`, the max response is -0.128%.

In the case of `CCOC(=O)c1c(NC(=O)C2CCN(S(=O)(=O)c3ccc(Cl)cc3)CC2)sc2c1CCCC2`, the max response was 25.4% (active). On to `S=C(Nc1ccc(Br)cc1)NC1CCN(Cc2ccccc2)CC1`, for which the max response is -1.87%. As for `O=C(Cc1cccs1)Nc1cccc(-c2nc3ccccc3[nH]2)c1`, the figure is 11.5%. `COc1ccc(CC(=O)Nc2ccc3c(c2)CCC3)cc1S(=O)(=O)N1CCOCC1`: the max response was 1.02%. Turning to `CCn1cc(/C=C(\NC(=O)c2ccc(C)cc2)C(=O)NCCN2CCOCC2)c2ccccc21`, the max response was -1.13%.

For `COc1ccc(CN2CCCC(C(=O)N3CCCCC3)C2)cc1` (configuration not stated), the max response was -1.73%.

Take `O=C(CSc1cccc[n+]1[O-])NCCCc1ccccc1`: the max response is 10.3%. Take `O=C(CCc1nnc2ccc(NCc3ccco3)nn12)Nc1cc(F)ccc1F`: the max response was -2.19%. For `CCC(C)[C@@H](N)C(=O)O` (some centres not stated), the max response is -4.08%. As for `CCSc1nsc(NC(=O)Nc2cccc(C(C)=O)c2)n1`, the figure is 47.8% (active); as for `O=C(O)CSc1nnc(-c2ccc3c(c2)OCO3)n1-c1ccccc1`, 12.9%; as for `Cc1ccc(CS(=O)(=O)CCC(=O)NCc2ccc(F)cc2)cc1`, -2.44%. As for `Cc1cc(Nc2cccc(C)c2C)n2ncnc2n1`, the max response was -1.07%.

Take `O=C(COc1ccc(Cl)cc1)Nc1ccc2oc(=O)ccc2c1`: the max response was -3.63%.

As for `N#Cc1ccc(CSc2ncccn2)cc1`, the max response is 19.6% (active). Regarding `Cc1cc(C)cc(NS(=O)(=O)c2ccc(Oc3ncc(C(F)(F)F)cc3Cl)cc2)c1`, the max response was -3.33%. For `Cc1ccc(S(=O)(=O)N2CCN(C(=O)COC(=O)c3c(C)noc3C)CC2)c(C)c1`, the max response was -2.98%.

As for `CC(NC(=S)NNS(=O)(=O)c1ccc(C(C)(C)C)cc1)c1ccccc1` (configuration not stated), the max response was -3.09%. With `CCn1cc(/C=C(\NC(=O)c2cc(OC)c(OC)c(OC)c2)C(=O)N2CCN(C)CC2)c2ccccc21` the figure was -3.51%; with `O=C(N/N=C/c1ccc([N+](=O)[O-])cc1)c1c[nH]c2ccccc12`, 26.3% (active); with `Cc1ccc(-c2cn(S(=O)(=O)c3cccc([N+](=O)[O-])c3)nc2N)cc1`, -2.07%. For the molecule `O=C(Nc1sc2c(c1C(=O)O)CCC2)c1ccccc1F`, the max response was -2.19%. With `CC(CC(=O)O)CC(=O)NNC(=O)c1cccc(Br)c1` (configuration not stated) the figure was -1.69%; with `O=C(/C=C\NCC(=O)c1ccccc1)c1ccccc1`, 35.9% (active). With `COc1ccc(S(=O)(=O)N2CCSCC2)cc1`, the max response is -2.78%. As for `O=C(Nc1cccnc1)c1ccc(Cl)cc1[N+](=O)[O-]`, the figure is -1.02%; as for `Cc1cccc(C(=O)NCCCN2CCCC2=O)c1`, -1.36%. `O=C(c1ccncc1)c1ccc([N+](=O)[O-])cc1`: the max response was -4.87%. With `CN(C)CCCNC(=S)N1CCN(c2nc(-c3ccccc3)cs2)CC1` the figure was -1.66%; with `CN(C(=O)CC1C(=O)NCCN1Cc1ccc2ccccc2c1)C1CCOCC1` (configuration not stated), 0.547%; with `CN(CCN1CCOCC1)Cc1nc(-c2ccc3c(c2)OCO3)no1`, 8.52%. With `Cc1ccc(SCC(=O)c2sc(-c3ccccc3)nc2C)cc1`, the max response was -0.538%.

Regarding `Cc1cc(=O)[nH]c(Nc2cccc(Br)c2)n1`, the max response is -1.7%. On to `Cc1ccc(-c2nnc(Nc3ccc(C(=O)N(C)C)cc3)c3ccccc23)cc1S(N)(=O)=O`, for which the max response was -2.16%. Turning to `COc1ccc(C(=O)ON=C2c3ccccc3-c3ccccc32)cc1OC`, the max response was -2.66%. `O=C(c1cccs1)N1CCCC(c2nc(-c3ccc(F)cc3)no2)C1` (configuration not stated): the max response was 26.6% (active). As for `O=C(Cc1cccs1)NCc1cccc(C(F)(F)F)c1`, the figure is 36.1% (active); as for `Cn1c(CCC(=O)OCC(=O)NCc2ccccc2Cl)nc(=O)c2ccccc21`, -1.91%; as for `COc1cc(C(C(=O)NC2CCCC2)N(C(=O)c2ccco2)c2ccccc2C(C)=O)cc(OC)c1OC` (configuration not stated), 3.6%. On to `O=C(NCCN1C(=O)S/C(=C\c2cccnc2)C1=O)c1ccc(S(=O)(=O)N2CCCC2)cc1`, for which the max response is 7.82%. `O=C(NCC1CCC(C(=O)O)CC1)OCc1ccccc1` (configuration not stated): the max response was -2.25%. On to `Cc1cccc(C(=O)N2CCCN(C(=O)c3cccc(C)c3)CC2)c1`, for which the max response is -1.57%. As for `CCOc1ccc(NCCC(=O)c2ccc3c(c2)OCO3)cc1`, the figure is 14.4% (active); as for `CC(C(=O)NCCc1ccc(S(N)(=O)=O)cc1)N1C(=O)CC(C)(C)Sc2ccccc21` (configuration not stated), -1.15%; as for `C/C(Cc1ccccc1)=N\NC(=O)CNC(=O)c1ccc2c(c1)OCCO2`, -2.54%.

In the case of `c1ccc(CSc2nnc(-c3ccco3)n2Cc2ccccc2)cc1`, the max response is 27.8% (active). As for `Cc1cc2cc(CNC(=O)c3cccs3)ccc2[nH]1`, the figure is 24.1% (active); as for `CCN(CC)CCCNC(=O)CCn1nc(-c2ccc(Cl)cc2)ccc1=O`, -2.58%; as for `CC(C)OCCCNC(=O)c1ccc(C2SCC(=O)N2Cc2ccco2)cc1` (configuration not stated), -3.14%.

The record behind these values is PubChem BioAssay AID2314 (National Center for Advancing Translational Sciences (NCATS), 2010).
